Measured values taken from ChEMBL document CHEMBL3988442, “University of Dundee, Small-Polar-MMV Screening Library” (2021).
Hit rate of the full screen: of about 67,000 compounds, about 300 (0.45%) showed an effect of 50% or more. The list comes from a sample in which strong results are over-represented; it also holds similar structures and randomly drawn compounds.

What follows are compounds tested against Polyketide synthase Pks13 (Mycobacterium tuberculosis (strain ATCC 25618 / H37Rv)) (UniProt I6X8D2) (assay: Mycobacterium tuberculosis Polyketide synthase 13 Thioesterase (PKS13)). Details: 30 µM.
Polyketide synthase Pks13 (Mycobacterium tuberculosis (strain ATCC 25618 / H37Rv)), sequence (I6X8D2 whole entry): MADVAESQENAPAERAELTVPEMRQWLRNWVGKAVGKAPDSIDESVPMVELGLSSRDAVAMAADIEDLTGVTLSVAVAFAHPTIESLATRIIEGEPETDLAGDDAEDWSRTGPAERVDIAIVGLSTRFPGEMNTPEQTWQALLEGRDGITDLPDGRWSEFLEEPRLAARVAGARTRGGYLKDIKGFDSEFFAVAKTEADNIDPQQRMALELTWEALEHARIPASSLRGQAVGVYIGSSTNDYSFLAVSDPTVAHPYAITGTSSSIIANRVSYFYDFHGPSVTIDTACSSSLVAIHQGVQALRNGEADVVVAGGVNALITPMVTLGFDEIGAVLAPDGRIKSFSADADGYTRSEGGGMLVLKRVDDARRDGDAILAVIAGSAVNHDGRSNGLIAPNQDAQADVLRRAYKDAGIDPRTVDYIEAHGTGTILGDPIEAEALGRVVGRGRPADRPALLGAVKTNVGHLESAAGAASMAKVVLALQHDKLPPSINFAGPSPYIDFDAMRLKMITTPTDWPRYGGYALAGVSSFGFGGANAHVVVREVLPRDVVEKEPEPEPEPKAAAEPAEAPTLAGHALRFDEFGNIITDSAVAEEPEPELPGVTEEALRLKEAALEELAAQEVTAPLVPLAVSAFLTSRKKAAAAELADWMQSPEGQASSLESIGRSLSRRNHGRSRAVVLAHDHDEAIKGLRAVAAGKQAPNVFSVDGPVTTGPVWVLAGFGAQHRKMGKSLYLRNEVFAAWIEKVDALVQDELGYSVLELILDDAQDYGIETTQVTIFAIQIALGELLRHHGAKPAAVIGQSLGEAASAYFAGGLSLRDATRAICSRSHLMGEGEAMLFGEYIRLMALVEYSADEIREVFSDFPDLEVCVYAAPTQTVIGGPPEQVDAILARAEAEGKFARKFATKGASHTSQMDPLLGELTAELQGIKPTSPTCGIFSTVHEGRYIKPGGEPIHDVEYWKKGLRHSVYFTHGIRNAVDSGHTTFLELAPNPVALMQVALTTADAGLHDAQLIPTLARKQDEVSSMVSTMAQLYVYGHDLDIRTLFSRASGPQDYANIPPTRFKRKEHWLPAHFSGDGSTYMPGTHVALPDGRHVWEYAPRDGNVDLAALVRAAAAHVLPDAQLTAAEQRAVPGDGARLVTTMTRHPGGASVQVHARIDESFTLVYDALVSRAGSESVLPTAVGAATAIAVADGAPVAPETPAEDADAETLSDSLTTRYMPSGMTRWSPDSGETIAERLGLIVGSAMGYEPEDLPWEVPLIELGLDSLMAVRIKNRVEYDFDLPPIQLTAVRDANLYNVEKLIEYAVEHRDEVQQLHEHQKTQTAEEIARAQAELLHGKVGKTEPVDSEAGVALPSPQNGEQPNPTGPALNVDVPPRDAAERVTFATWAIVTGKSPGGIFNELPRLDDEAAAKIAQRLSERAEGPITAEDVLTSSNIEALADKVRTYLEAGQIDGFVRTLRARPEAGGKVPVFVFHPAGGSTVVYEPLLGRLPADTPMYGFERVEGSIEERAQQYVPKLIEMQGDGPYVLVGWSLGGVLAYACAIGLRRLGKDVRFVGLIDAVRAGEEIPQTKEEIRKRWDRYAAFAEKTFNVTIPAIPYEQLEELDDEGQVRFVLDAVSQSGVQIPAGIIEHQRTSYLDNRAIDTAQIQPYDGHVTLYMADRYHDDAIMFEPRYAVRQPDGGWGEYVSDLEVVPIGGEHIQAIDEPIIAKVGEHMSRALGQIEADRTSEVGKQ
Type: functional
Design: scale not given: in the data most compounds retested in dose-response had high values

Compound	Percent Effect
O=C(C1CC1)N1CCN(C(=O)C2CC(=O)N(c3ccccc3Br)C2)CC1 (centres undefined)	-26.4%
O=C(Cc1cccc(F)c1)N1CCc2ncnc(NC3CC3)c2CC1	121%
Nc1nccnc1CC1CCCN(Cc2c[nH]c3ccccc23)C1 (centres undefined)	15.3%
Cn1cc(CN2CC[C@@H]3[C@@H]2CCN3C(=O)Cc2cccc(F)c2)cn1	-2.13%
CC1=N[C@@]2(CC[C@@H]3CN(S(=O)(=O)C4CC4)C[C@@H]32)C(=O)N1CC(C)C	-51.1%
O=C1[C@H]2CN(c3ncccn3)C[C@H]2CN1Cc1ccncc1	-2.04%
c1cnn(CCCO[C@@H]2CC[C@H]3[C@H]2OCCN3CC2CC2)c1	-15.8%
O=C1[C@H]2CC[C@H](CN(c3ncnc4ccsc34)C2)N1CC1CC1	90.8%
CNC(=O)[C@H]1C[C@H]2OCC[C@H]2N(Cc2cccc3ccccc23)C1	-14%
Cc1nn(C)cc1-c1ccnc(N(C)Cc2ccoc2)n1	139%
Cc1nc(CO[C@H]2CN(C(=O)c3ccc[nH]3)[C@@H]3COC[C@H]23)cs1	-11.9%
CCN1CCN(S(=O)(=O)N2CCCC2)[C@H]2CS(=O)(=O)C[C@H]21	-23.5%
CC(C)c1n[nH]c(C(=O)Nc2ccccn2)c1Br	-9.25%
COc1ccc(C(=O)N2CC[C@@H]3[C@H](CC2)N(C)CCS3(=O)=O)cc1	-17.1%
O=C(NCCCO)C1(N2CCCCC2)Cc2ccccc2C1	-29.6%
Cc1cccc(OC2CCN(c3ncc(C#N)cc3Cl)CC2)n1	26.2%
Cc1oncc1C(=O)N1C[C@H](OCc2ccccn2)[C@H]2OCCC[C@H]21	-0.48%
CC(C)(C)CCNc1nccc(-c2c[nH][nH]c2=O)n1	22.8%
COc1ccc2c(C(=O)N(C)C)cc(-c3cnc(N)nc3)nc2c1	75.3%
COCCS(=O)(=O)NCC(C)c1cccc(C)c1 (centres undefined)	-20.8%
CN(C)C(=O)[C@]12CCCN(CC3CC3)C[C@H]1CN(c1ccccn1)C2	-21.7%
NC(=O)CCC(=O)N1CCc2[nH]nc(-c3ccc4c(c3)OCO4)c2C1	-10.3%
CNC(=O)CN([C@H]1C[C@H]2CCOC[C@H]2C1)S(=O)(=O)c1ccccc1	-2.79%
CN(C)C[C@]12COC[C@H]1CN(Cc1ccc3ccccc3n1)C2	-18.2%
CN1C[C@@H]2CN(C(=O)NCc3ccccc3)CCC[C@]2(C(=O)O)C1	-22.8%
CNC(=O)[C@H]1C[C@@H]2CN(C(=O)c3cncc(C)c3)C[C@@H]2N1C	19.6%
Cc1cc(NC(=O)CN2CCC(N3CCNC3=O)CC2)on1	-25.3%

Compound	Percent Effect
Cc1ccc(N2C[C@H]3CCC[C@@]3(COc3cccnc3)C2)nn1	-28.6%
CN(C)C(=O)[C@H]1C[C@@H]2CCN(C3CCOCC3)C[C@H]2O1	-11.1%
CC(C)c1cc(CN2CCC(CC(=O)O)CC2)no1	60.1%
Cc1nnc([C@H]2C[C@H]3OCC[C@H]3N(S(=O)(=O)N(C)C)C2)o1	-28.4%
CC(C)CCC(=O)NC(C)c1nnc2n1CCCCC2 (centres undefined)	-2.75%
Nc1cc(C(=O)NCC2CCN(Cc3cccc(O)c3)C2)ccn1 (centres undefined)	-14.3%
Cc1ncc(CNCCO)c2cc(C(=O)c3ccc(Br)cc3)oc12	-1.68%
CN(C)C(=O)N1C[C@@H]2CC[C@H](C1)N(C(=O)CCCn1cncn1)C2	-5.92%
O=C(COCc1ccccc1Cl)N1CCN(c2cnccn2)CC1	25.8%
c1cc(CN2CC[C@@H]3CN(c4cnccn4)C[C@@H]3C2)ccn1	-15.9%
CCS(=O)(=O)N1CCc2cc(C(=O)NC)c(NCC(C)C)nc2CC1	-68.6%
Cn1cncc1-c1nnc([C@H]2CCN(Cc3cccnc3)C2)o1	-26%
CC(=O)c1ccc(N2CCCC(CO)(CCOc3ccccc3)C2)nc1 (centres undefined)	15.6%
CC[C@H]1CN2CC[C@H]1C[C@@H]2CNC(=O)Nc1cccc(C(F)(F)F)c1	-29.8%
Cc1ccc(CNC(=O)NCCCn2nc3ccccn3c2=O)s1	96.8%
Cc1nc2cc(C3CCN(C(=O)c4ccccn4)CC3)nn2c(O)c1C	-23.4%
Cc1ccc(C)c(OC2CCN(C(=O)CNc3ccccc3Cl)CC2)c1	73.1%
Cc1ncc2c(n1)CN(Cc1nc3ccccc3o1)CC2	-1.34%
Cn1nc(C2CCCN(Cc3cccs3)C2)c2nccnc21 (centres undefined)	13%
CCc1nc2n(n1)CC(NCc1ncc(-c3ccccc3)o1)CC2 (centres undefined)	108%
CC(=O)N1[C@H](Cn2cncn2)C[C@@H]2CN(C(=O)NC3CC3)CC[C@@H]21	12.2%
Cn1cc(CN2C[C@@H]3OCCN(CC4CCCC4)[C@@H]3C2)cn1	-22.6%
CN(C)C(=O)N1CCN(CCCc2ccccc2)[C@H]2CS(=O)(=O)C[C@H]21	-15%
Cc1occc1C(=O)N1C[C@@H]2CCCO[C@@H]2[C@H](NC(=O)CC2CC2)C1	-0.923%
CN(C)S(=O)(=O)c1ccc(-c2nc(C#N)c(NC(C)(C)C)o2)o1	-2.58%
Cc1ccc(CN2CC[C@H]3OCC[C@@H](C(=O)N4CCCCO4)[C@@H]3C2)o1	16.9%
O=C(CCc1cc(Cl)no1)N1CCC(c2cc3ncccc3cn2)CC1	129%

Compound	Percent Effect
Nc1cc(C(=O)NCC2CCN(Cc3ccncc3F)C2)ccn1 (centres undefined)	141%
CC(C)C(=O)N1CCN(C(=O)c2cscn2)[C@H]2CS(=O)(=O)C[C@H]21	-12.2%
Cc1ccc(C(=O)N2CCN(c3ncnc4nc(N)ccc34)CC2)cc1	-11.7%
CCc1nc(C)c(C(=O)N2C[C@H]3CC[C@@H]2CN(S(=O)(=O)N(C)C)C3)s1	-18.5%
Cc1cc(C)n(-c2cncc(NCCC(=O)NC(C)C)n2)n1	62.4%
CNc1ncc(CN(C)C(=O)c2cccc(Cn3cccn3)c2)cn1	118%
O=C(O)c1csc(S(=O)(=O)Nc2cccc(OC(F)F)c2)c1	24.7%
N#Cc1cc(C#N)c(SCCC(=O)Nc2ccc(F)cc2)nc1N	-20.2%
CCCn1ncc(C(=O)N2CCCC(OCc3ccccn3)C2)c1C (centres undefined)	-15.6%
CC(C)CN1C[C@H]2CCN(C(=O)NC3CCCC3)CC[C@H]2S1(=O)=O	6.92%
NC(=O)CSc1nccc(-c2ccc3c(c2)OCO3)n1	59.5%
CC(C)CN1C[C@H]2C[C@H](C(=O)NC3CCC3)[C@@H](C1)O2	8.3%
Cc1cc(N2CCCC2c2cnccn2)ncn1 (centres undefined)	-32.2%
Cc1ncnc2c1CCN(C(=O)c1cccnc1)CC2	-18.2%
CCC[C@H]1CN(S(C)(=O)=O)C[C@@H]1NC(=O)Cc1ccc(OC)cc1	-10.8%
CC1(C(=O)NCc2cccnc2Oc2ccc(F)c(F)c2)CCCNC1 (centres undefined)	63.7%
CC(=O)N1N=C(c2ccco2)OC1C(=O)N(CC(C)C)CC(C)C (centres undefined)	-6.84%
Cc1cccc(CN2C[C@@H]3CN(C(=O)c4ccco4)C[C@@H]3C2=O)c1	-32.5%
CCOC(=O)CNC(=O)NCc1cc(C)n(-c2ccccc2OC)c1C	50%
COc1ccc(C(C)Nc2cnn(C)c(=O)c2Cl)cc1OC (centres undefined)	2.82%
CC(C)N1Cc2cccc(NCC(=O)N(C)C3CCCCC3)c2C1	81.9%
CNC(=O)[C@H]1C[C@@H]2CN(C(=O)c3ccccn3)C[C@@H]2N1S(C)(=O)=O	-6.49%
Cc1cc(CN2CCN(CC3CC3)[C@@H]3CS(=O)(=O)C[C@@H]32)ccc1F	-14.2%
c1cnc(N2CCC3(CC2)CC(NCC2CC2)c2ccccc23)nc1 (centres undefined)	2.19%
Cn1cc(CN2C[C@H]3CCN(C(=O)c4cscn4)C[C@H]3C2)cn1	-3.8%
